Source: PubChem BioAssay
Only some compounds are listed: those with a hit (about 9.4% of all), similar ones and a draw of the others.
SARS PLpro yeast: inhibitors of SARS-CoV papain-like protease in yeast | Potency, µM (top dose mostly 32.9 µM), for inactives: top-dose activity, positive = growth rescue, hits mostly activators | S. cerevisiae expressing SARS-CoV PLpro, growth rescue | 0.19% of 330,000 active | AID 485353; calls by dose curve; further: 0% is about no effect; nearly all actives have a fitted effect of over 55% in size
Pf growth 96h: P. falciparum growth inhibition at 96 hours; P. falciparum luciferase reporter growth, 96 h; Potency, µM (titrated, usually from 28.7 µM), for inactives: top-dose activity change, negative = inhibition, most hits filed as inhibitors; 6.9% of 320,000 active; AID 504834; further: on the % scale 0 is the no-effect control and ±100 the full control effect
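Infected RBCs, 2% Hct / 0.05% parasitemia final; luciferase-reporter P. falciparum; cpd 96 h, 37 C, 5% CO2; luciferase detection reagent; luminescence.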
AMA1-RON2 inh: disrupts binding of P. falciparum AMA1 to RON2 | AlphaScreen AMA1-biotinylated RON2 peptide binding | Potency, µM (top dose mostly 58.2 µM), without a hit: top-dose activity change, negative = inhibition, hits mostly inhibitors | 0.2% of 360,000 active;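 further: 0% = vehicle wells and -100% = peptide control; nearly all actives have a fitted effect of over 45% in size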
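AMA1 (3D7) with his tag at 25 nM final met compounds first, then biotinylated RON2 peptide at 25 nM; detection used donor plus acceptor beads, 10 µg/mL apiece, read by AlphaScreen after 30 min at room temperature.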
Pf growth 48h: inhibits P. falciparum growth in the first generation, 48 h; P. falciparum luciferase growth in erythrocytes, 48 h; 5.9% of 310,000 active; Potency, µM (highest dose often 28.7 µM), inactives show top-dose activity change, negative = inhibition, usual class: inhibitors; AID 504832; further: on the % scale 0 is the no-effect control and ±100 the full control effect
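Luciferase-expressing parasites in RBCs, 2% Hct / 0.1% parasitemia final; RPMI 1640 + 0.5% Albumax; 37 C, 5% CO2, one generation; luminescence read-out, lower signal = inhibition.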
Active calls of the source: *; i = inactive; ? = inconclusive; · = not tested or not shown; [ ] = another dose, or the depositor's remark. Unless noted, the call rests on the fitted dose curve; in most records, active means well fitted curve in the direction sought with a large enough effect; inconclusive means small, poorly fitted or top-dose-only effect, or another doubt; inactive means no such curve, though single readings can be large; an effect the other way counts as inactive or inconclusive. Potency means the concentration at half of the fitted maximal effect.

SMILES | SARS PLpro yeast | Pf growth 96h | AMA1-RON2 inh | Pf growth 48h
OC1(c2cccs2)CN(c2ccc(Cl)cc2)C2=[N+]1CCCC2 (centres undefined) | 6% | ? | -11% | ?
CSCc1cc(N(C)C)nc(SCc2ccc(Cl)c(Cl)c2)n1 | -16% | ? | 3% | 10µM*
O=C(c1ccc(Cl)cc1)C1CCCN(Cc2cccn2-c2ccccn2)C1 (centres undefined) | 0% | -10% | -9% | ?
Cc1nc2ccc([N+](=O)[O-])cc2c(=O)n1Cc1ccc(F)cc1 | 6% | 0% | -5% | -15%
CCC(COC)NC(=O)CCc1nnc(Cc2c[nH]c3ccccc23)o1 (centres undefined) | -4% | 13µM* | -1% | 6%
COc1ccc(CN2CCC(Cc3ccccc3)CC2)c(C)c1C | -1% | ? | -6% | ?
Cc1c(Cl)cccc1NC(=O)CN(C1CCCCC1)S(C)(=O)=O | -2% | ? | 9% | 14%
COc1ccc(CCN(C)C(=O)c2cc(-c3ccccc3)nc3ccccc23)cc1OC | 1% | 7.4µM* | 0% | 13µM*
CC(=O)N1CCCN(Cc2cn(-c3cc(C)ccc3C)nc2-c2ccccc2)CC1 | 1% | -18% | -7% | 17µM*
CCOc1cccc(CN2CCCC(CCC(=O)NCc3ccccc3F)C2)c1O (centres undefined) | 0% | 1.5µM* | 14% | ?
Cc1ccc(-n2ncc(C(=O)NCC3CCN(C4CCCC4)C3)c2C2CCN(C(=O)OC(C)(C)C)CC2)cc1C (centres undefined) | -2% | 2.3µM* | -7% | 13µM*
COc1cc(OC)cc(OCC(O)Cn2cnc3cc(C)c(C)cc32)c1 (centres undefined) | 1% | 10µM* | 9% | ·
C=CCn1cc(C(=O)NCCN(CC)CC)c(=O)c2cc(S(=O)(=O)N3CCCCCC3)ccc21 | 0% | 8.3µM* | -1% | 10µM*
O=C(Cc1cn2ccsc2n1)NCc1ccccc1 | 9% | · | 9% | 2%
CN(CCOc1ccccc1)CC(=O)Nc1ccc(Cl)c(S(=O)(=O)N(C)C)c1 | 2% | 9.3µM* | 7% | -19%
O=C(CN(Cc1ccc2c(c1)OCO2)C(=O)CNS(=O)(=O)c1ccccc1)NCc1ccco1 | 1% | 2.3µM* | 1% | 20%
CCCn1nc(Oc2nc(N(C)C)nc(N(C)C)n2)ccc1=O | 1% | 5% | -11% | 34%
CCOC(=O)C1=C(CNCc2ccccc2Cl)NC(=O)NC1c1cccc([N+](=O)[O-])c1 (centres undefined) | 0% | 0.93µM* | 26% | ?
Cc1ccnc(NC(=O)C2CCCN(c3ncnc4c3nc3n4CCCCC3)C2)c1 (centres undefined) | 3% | 10µM* | 3% | -3%
COc1cc2[nH]c3c(N4CCN(c5ccccn5)CC4)ncnc3c2cc1OC | 10% | 15µM* | -9% | 9.3µM*
O=C1C=CN(Cc2ccccc2)CC1 | -4% | 55% | 9% | 10%
Cc1cc(O)ccc1Cl | · | -2% | · | 2%
Cc1ccc(C(C(=O)NC2CCCC2)N(Cc2ccco2)C(=O)CCC(=O)Nc2cc(C)on2)cc1 (centres undefined) | ? | 13µM* | -11% | ?
CCN1C(=O)c2n[nH]c(C(=O)OC)c2C1=O | 10% | 10µM* | -4% | ?
CN1CCN(Cc2nc3ccccc3c(=O)n2Cc2nc(-c3ccc([N+](=O)[O-])cc3)cs2)CC1 | -13% | 2.6µM* | ? | ?
SMILES | SARS PLpro yeast | Pf growth 96h | AMA1-RON2 inh | Pf growth 48h
CC(C)=C1SC(N2CCN(c3cccc(Cl)c3)CC2)=NC1=O | -38% | -4% | 0% | 5%
COc1ccc(OCC(=O)Nn2c(-c3ccc(C)cc3)nc3ccccc3c2=O)cc1 | 22% | -7% | 8% | 27%
COc1ccc(NC(=O)C2C3CCC4C(CCC32)C4(Cl)Cl)cc1 (centres undefined) | -15% | 5.2µM* | 2% | 4%
Cn1nc(C(C)(C)C)cc1C(=O)O | 2% | 9.3µM* | 0% | 12%
CC1CC(=O)N(c2ccc(NCCc3ccccc3)c([N+](=O)[O-])c2)C1=O (centres undefined) | 2% | 18% | -18% | 19%
COc1ccc(-c2csc(Nc3ccc(S(=O)(=O)Nc4cc(OC)nc(OC)n4)cc3)n2)cc1 | 5% | 15µM* | -10% | 29%
Cc1ccc(-c2nnc(SCc3nc4ccccc4[nH]3)n2Cc2ccco2)cc1 | -24% | ? | 10% | ?
Cc1ccc(C(=O)Nc2ccc(CN3CCCCC3)cc2)c(C)c1 | -1% | 69% | -12% | ?
COc1ccc(C(=O)Cn2c(C(=O)/C=C/c3ccccc3)nc3ccccc32)cc1 | 0% | · | -11% | 10µM*
CCOC(=O)c1[nH]c2cc3c(cc2c1NC(=O)CN1CC(C)CC(C)C1)OCO3 (centres undefined) | -2% | 5.9µM* | 11% | -2%
CC1=C(C(=O)OC2CCCCC2)C(c2cccnc2)n2nnnc2N1 (centres undefined) | -3% | 2% | -12% | 13%
C=CCN=C(NC#N)SCC(=O)NC(C)(C)C | 0% | 6% | 6% | 14%
COc1ccc(CCNC(=O)C23CN(Cc4ccccc4)CC2C(c2cccc([N+](=O)[O-])c2)=NO3)cc1 (centres undefined) | -1% | ? | ? | ?
c1ccc(-c2nnc(CSc3nnc(-c4ccncc4)n3Cc3ccco3)o2)cc1 | 20% | ? | -15% | -22%
COc1ccc(S(=O)(=O)NN(C)C(=O)c2nn(-c3ccccc3)ccc2=O)cc1 | 0% | 5.9µM* | -7% | ?
C1=C(c2c[nH]c3ccccc23)CCN(Cc2ccccc2)C1 | 4% | -22% | -13% | ?
Cn1cc(C(=O)N2CCOCC2)c2ccccc21 | 0% | 14% | 9% | i
O=C(c1ccc(CNc2c(N3CCCC3)c(=O)c2=O)cc1)N1CCN(C2CCCCC2)CC1 | -13% | -19% | -6% | 0%
OC(COc1ccc(F)cc1Cl)CN1CCC(Cc2ccccc2)CC1 (centres undefined) | 0% | ? | -6% | 12µM*
CC1CCCN(c2nc3c(c(=O)n(C)c(=O)n3C)n2CCSc2nc3ccccc3s2)C1 (centres undefined) | -6% | · | -12% | ?
CCOc1cc2c(cc1OCC)-n1cccc1C(c1ccccc1F)NC2 (centres undefined) | 2% | ? | ? | 8.3µM*
C/C(=N\NC(=O)c1ccccc1)c1c(O)n(Cc2ccccc2)c(=O)[nH]c1=O | 0% | 18% | 19% | 34%
Cc1cccn2c(=O)c3cc(C(=O)NC4CCCCC4)c(=N)n(CCN4CCOCC4)c3nc12 | 0% | ? | 11% | ?
C#Cc1ccc(CN2CCC(C(=O)Nc3ccc(Oc4ccccc4)nc3)CC2)cc1 | 18% | 2.3µM* | -5% | ?
